Data as given in PubChem BioAssay (NCI).
About 79,000 compounds went through this panel and 15% of them were active in at least one assay; those are over-represented in the sample as a whole. Active and inactive are the calls of the source. Cut-off read from the data, not from the text of the source: active = growth inhibition above about 70%; inactive = the rest.

Tests used:
[1] = NCI Yeast Anticancer Drug Screen. Data for the rad50 strain (AID 155);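 note: 0% = growth of vehicle-only cultures of the same strain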; settings: S. cerevisiae rad50 strain growth inhibition; at 50.0 µM; stronger effect = higher value
Outline: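 Vehicle-treated cultures provide the reference for the growth inhibition reported for compound-exposed, repair-deficient yeast.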

[2] = NCI Yeast Anticancer Drug Screen. Data for the mec2-1 strain (AID 157); settings: S. cerevisiae mec2-1 strain, at 50.0 µM, stronger effect = higher value
Outline: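 Each compound was tested on mec2-1 yeast, a strain altered in DNA damage repair or cell cycle control. Growth inhibition is reported relative to vehicle.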

[3] = NCI Yeast Anticancer Drug Screen. Data for the sgs1 mgt1 strain (AID 161);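 note: 0% = growth of cultures given vehicle only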; settings: S. cerevisiae sgs1 mgt1 strain, at 50.0 µM, stronger effect = higher value
Outline: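 Inhibition of yeast growth, normalised to vehicle-treated controls, is reported for a strain bearing genetic alterations in DNA damage repair.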

[4] = NCI Yeast Anticancer Drug Screen. Data for the cln2 rad14 strain (AID 165);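 note: 0% = growth equal to vehicle treated cultures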; settings: S. cerevisiae cln2 rad14 strain, at 50.0 µM, stronger effect = higher value
Outline: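 Test compounds were added to cln2 rad14 yeast cultures; inhibition of growth was then determined by comparison with vehicle treatment.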

[5] = NCI Yeast Anticancer Drug Screen. Data for the bub3 strain (AID 167); settings: S. cerevisiae bub3 mutant strain, at 50.0 µM, stronger effect = higher value
Outline: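 Mutant yeast screening strain plus compound; vehicle-treated cultures serve as the 0% inhibition reference.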

[6] = NCI Yeast Anticancer Drug Screen. Data for the mlh1 rad18 strain (AID 175); settings: S. cerevisiae mlh1 rad18 strain growth inhibition; at 50.0 µM; stronger effect = higher value
Outline: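 Inhibition values reflect reduced growth of mutant yeast versus vehicle-treated controls following compound exposure; the mutations affect DNA damage repair.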

Measured: growth inhibition

CCCCn1cnc2c(=O)[nH]cnc21
inactive: [1] 3.2% | [2] 2.25% | [3] -5.15% | [4] -14.8% | [5] 8.95% | [6] 2.3%

CSc1nsc(N)n1
inactive: [1] -13.3% | [2] 2.5% | [3] -4.2% | [4] -26.9% | [5] 16.8% | [6] 20.7%

Cc1cccnc1NC1OC(=O)c2ccccc21 (stereo not given)
inactive: [1] -22.1% | [2] -4.4% | [3] -16.6% | [4] 2.05% | [5] -9.25% | [6] -9.65%

Cc1onc(-c2c(F)cccc2Cl)c1-c1ncc(-c2ccc(Br)cc2)o1
inactive: [1] -13.4% | [2] -15.9% | [3] -9.75% | [4] 9.45% | [5] -15.5% | [6] 9.7%

OCCNc1ccccc1
inactive: [1] 31.9% | [2] 11.4% | [3] 2.75% | [4] 11.1% | [5] 6.3% | [6] 9.7%

NC(=S)N/N=C/c1ccc(OC(=O)COc2ccccc2)cn1
inactive: [1] -2.8% | [2] -13.4% | [3] 14.3% | [4] 7.45% | [5] -11% | [6] 9.9%

Oc1ccc(CCC2CCNc3ccccc32)cc1 (stereo not given)
inactive: [1] 0.35% | [2] -1.85% | [3] -14.2% | [4] -11.7% | [5] -3.95% | [6] -3.9%

Nc1nc2nnc(-c3ccccc3)c(-c3ccccc3)n2n1
inactive: [1] 12.8% | [2] 14.1% | [3] 6.4% | [4] 13.8% | [5] 9.65% | [6] -8.8%

CC1CN(CCO)CC(C)O1 (stereo not given)
inactive: [1] -14.1% | [2] -26.8% | [3] 4.05% | [4] 5% | [5] -1.15% | [6] -10.2%

O=C(Oc1ccccc1Cl)c1ccc(Cl)cc1Cl
inactive: [1] 2.2% | [2] 33.4% | [3] 24.9% | [4] -49.4% | [5] 43.2% | [6] 48.3%

Cc1c(-c2ccc(C3CCCCC3)cc2)nc2ccc(F)cc2c1C(=O)O
inactive: [1] 15.3% | [2] 8.15% | [3] 12.3% | [4] 5.3% | [5] 1.8% | [6] -15.2%

CC1CC(C)S(=O)(=O)C1 (stereo not given)
inactive: [1] -35% | [2] -30.9% | [3] -39% | [4] -14.9% | [5] -39.8% | [6] -2%

O=S(=O)(O)c1cccnc1
inactive: [1] 12.4% | [2] 6% | [3] 10.7% | [4] -11.6% | [5] -2.25% | [6] 15.8%

Cc1ccc(O)c(N)c1
inactive: [1] 2.1% | [2] -12.5% | [3] -20.3% | [4] 2.35% | [5] -9.6% | [6] 0.95%

CCCC(OC(C)=O)c1ccc2c(c1)OCO2 (stereo not given)
inactive: [1] 26.4% | [2] 27.5% | [3] 17.3% | [4] -12% | [5] 20.9% | [6] 29.2%

COc1cc(N)c2ncccc2c1Cl
inactive: [1] 17.6% | [2] 3.55% | [3] 24.4% | [4] -0.05% | [5] -7.3% | [6] 30.4%

NNC(=O)c1ccccc1N
inactive: [1] -1.8% | [2] 4.35% | [3] 27.1% | [4] -11.2% | [5] -2% | [6] -1.55%

CC(=O)O[C@H]1CC[C@]2(C)C3=C(C(=O)C[C@H]2C1(C)C)[C@]1(C)CC[C@H]([C@H](C)CCC(=O)O)[C@@]1(C)CC3=O
inactive: [1] 42.8% | [2] -8.05% | [3] 33.2% | [4] 3.5% | [5] 2.05% | [6] 0.4%

COC(C(=O)C(O)C(C)O)C1Cc2cc3cc(OC4CC(OC5CC(O)C(O)C(C)O5)C(O)C(C)O4)c(C)c(O)c3c(O)c2C(=O)C1OC1CC(OC2CC(O)C(OC3CC(C)(O)C(O)C(C)O3)C(C)O2)C(O)C(C)O1 (stereo not given)
inactive: [1] -6.6% | [2] -23.4% | [3] -12.5% | [4] 6.95% | [5] -11.2% | [6] 11.8%

N#C/C(=C\NC(=S)N=Nc1c(O)[nH]c2ccccc12)c1nc2ccccc2s1
inactive: [1] 10.1% | [2] 2.3% | [3] 29.1% | [4] -10.1% | [5] 17.9% | [6] 14.5%

COc1ccc(C(=O)/C(=N/Nc2ccccc2)c2ccc(OC)cc2)cc1
inactive: [1] -3.45% | [2] -13.8% | [3] -1.25% | [4] 2% | [5] 1.8% | [6] 30.8%

OCC(O)COc1ccc(Cl)cc1Cl (stereo not given)
inactive: [1] 22.2% | [2] 6.25% | [3] 25.8% | [4] 8.85% | [5] 10.1% | [6] 16.8%

CCCCCC#CC(=O)O
inactive: [1] -3.05% | [2] -3.95% | [3] -8.05% | [4] 17.9% | [5] -7.3% | [6] 19.4%

O=S(Cc1ccccc1)/C(=C/NC(=S)Nc1ccccc1)c1ccccc1 (stereo not given)
inactive: [1] -26.7% | [2] -25.1% | [3] -40.1% | [4] -0.95% | [5] -16.9% | [6] -7.15%

COC(=O)C1(CC(C)=O)NC(=S)NC(=O)C1C#N (stereo not given)
inactive: [1] -21.4% | [2] -26.9% | [3] -36.3% | [4] -38.2% | [5] -30.1% | [6] -15.3%

Clc1cccc(Cl)c1C1CSc2ccccc2N=C1c1ccccc1 (stereo not given)
inactive: [1] -2.55% | [2] 8.9% | [3] 16.3% | [4] 11% | [5] -0.9% | [6] 3.65%

CCOC(=O)C(C#N)=C1CCN(C)CC1
inactive: [1] 8.45% | [2] -4.75% | [3] -0.75% | [4] 10.2% | [5] -27.4% | [6] -5.6%

CC(=O)NNC(=S)N/C=C/c1c(C)ccc([N+](=O)[O-])c1[N+](=O)[O-]
inactive: [1] -24.5% | [2] -35% | [3] -28.4% | [4] -31.9% | [5] -36% | [6] -2.8%

CCC1CCC(C)NC1 (stereo not given)
inactive: [1] 26.4% | [2] 2.75% | [3] 17.2% | [4] 23.6% | [5] -7.05% | [6] 21.8%

S=C(Sc1ccc(Cl)cc1)Sc1ccc(Cl)cc1
inactive: [1] 46.5% | [2] 19.9% | [3] 54% | [4] 23.1% | [5] 29.6% | [6] 24.1%

OCc1cccnc1
inactive: [1] -6.3% | [2] -36.9% | [3] 15.3% | [4] 9.55% | [5] -18.5% | [6] 5.75%

C=CCc1cc(OC)c(OC)c(OC)c1
inactive: [1] 7.8% | [2] -4.2% | [3] -16.3% | [4] -6.6% | [5] -9.7% | [6] -4%

N=C(N)c1nn(C2OC(CO)C(O)C2O)c2nc[nH]c(=O)c12 (stereo not given)
inactive: [1] 0.75% | [2] -9.5% | [3] 10.2% | [4] 17.6% | [5] 5.7% | [6] 27.1%

Cc1cc2nc(C)c(C)nc2cc1C
inactive: [1] -20.5% | [2] -37.9% | [3] -27.2% | [4] 7.75% | [5] -25.7% | [6] -20.4%

COc1cccc2c1Cc1ccccc1-2
inactive: [1] 50.3% | [2] -3.6% | [3] 13.3% | [4] 12.8% | [5] 43.1% | [6] 24.4%
